Laboratory results reported in PubChem BioAssay.
The source made the active and inactive calls.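 The calls were made as follows, unless noted: active = inhibition above 20% together with a positive visual image hit; inconclusive = visual image hit but inhibition not above 20%; inactive = no visual image hit.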

Assay: inhibitors of TNFa-induced NFkB p65 translocation, primary screen, imaging, HUVEC, MLSMR starter and 10KST1 sets (AID 438);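 also: compound added about 3h40 before a 20 min TNFalpha stimulation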;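 as to inhibition: signal is the nuclear over cytoplasmic p65 intensity ratio per well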
Details: HUVEC TNFa-induced p65 nuclear translocation; cell count: measured here: nuclei count (cytotoxicity indicator), at 2.08 µM; inhibition: at 2 µM, stronger effect = higher value, 0% TNFa-plus-vehicle, 100% no-TNFa wells

SMILES	inhibition	cell count
Cc1cc(C)n(-c2ccc(N3CCOCC3)nn2)n1	-5.2% (inactive)	610
O=C(Nc1ccc(S(=O)(=O)N2CCc3ccccc32)cc1)c1ccc2c(c1)OCO2	-10% (inactive)	307
Cc1ccc2occ(CN3CCN(c4ccccc4)CC3)c(=O)c2c1	-0.8% (inactive)	258
Cc1ccc(S(=O)(=O)N2CCN(C(=O)CSC3CCCC3)CC2)c(C)c1	3.7% (inactive)	318
Nc1nonc1-n1nnc(C(=O)c2ccccc2)c1-c1ccccc1	-20% (inactive)	412
COc1cc(C2c3c(n[nH]c3C)C(=O)N2c2ccc(C)cc2)ccc1O (stereo not given)	-8.1% (inactive)	335
CC(C)(C)n1nnnc1CN(Cc1ccco1)Cc1cc2cc3c(cc2[nH]c1=O)OCO3	13.3% (inactive)	667
COc1ccccc1N1CCN(S(=O)(=O)CC23CCC(CC2=O)C3(C)C)CC1 (stereo not given)	-8.1% (inactive)	522
CC1(C)CC(=O)C=C(NCCN2CCN(C(=O)Nc3ccccc3)CC2)C1	-5.8% (inactive)	730
Cc1ccccc1OCc1nnc(SCC(=O)NCc2ccccc2)n1C	3.9% (inactive)	409
CCN(CC(=O)O)S(=O)(=O)c1cc(Cl)ccc1Cl	5.6% (inactive)	353
COC(=O)C1CCN(C(=O)CN2C(=O)NC(CCc3ccccc3)C2=O)CC1 (stereo not given)	-9.6% (inactive)	552
CCOC(=O)Cn1c(CN2CCOCC2)nc2c1c(=O)[nH]c(=O)n2C	-1% (inactive)	507
CCc1cccc(NC(=O)CN(C)S(=O)(=O)c2cccc3nsnc23)c1	-6.3% (inactive)	337
O=C(Cn1ncc2c(=O)oc3ccccc3c21)Nc1nc2ccccc2s1	-0.7% (inactive)	313
Cn1c(SCc2ccccc2)nnc1C1CCCNC1 (stereo not given)	-2.3% (inactive)	784
Cc1c(NC(=O)c2ccc(COc3ccc4ccccc4c3)o2)c(=O)n(-c2ccccc2)n1C	2.2% (inactive)	417
CCOc1ccccc1-n1c(SCC(=O)NCc2ccco2)nnc1-c1ccncc1	8.9% (inactive)	376
COc1ccc(/C=N/n2cnnc2SCc2ccc(OC)cc2)cc1	3.1% (inactive)	378
CCN(CCCNC(=O)C1CCCN(S(=O)(=O)c2cnc[nH]2)C1)c1ccccc1 (stereo not given)	21.8% (inactive)	611

SMILES	inhibition	cell count
COc1cc(Cn2c(-c3nonc3N)nc3ccccc32)ccc1C	-1.5% (inactive)	329
C(/CCc1ccccc1)=N\n1cnnc1	18.4% (inactive)	312
Clc1ccc(OCCCn2cncn2)cc1Cl	3.4% (inactive)	432
Cn1c(=O)c2c(nc(CN3CCc4ccccc4C3)n2Cc2cccc(Cl)c2)n(C)c1=O	8% (inactive)	646
c1ccc(N=P(c2nc3ccccc3o2)(N2CCOCC2)N2CCOCC2)cc1	-7.9% (inactive)	547
CN1C(=O)C(O)(CC(=O)c2ccc(F)cc2)c2cc(Br)ccc21 (stereo not given)	6% (inactive)	580
O=C(c1ccc(Br)cc1)N1CCN(S(=O)(=O)c2ccccc2)CC1	-5.1% (inactive)	556
O=C(CN1CCN(C2CCCCC2)CC1)Nc1ccccc1-c1ccccc1	18.4% (inactive)	273
CC1CCCC(N2CCN(C(=O)c3ccc(F)cc3)CC2)C1 (stereo not given)	-1.3% (inactive)	625
O=C(Nc1ccccc1C(=O)N1CCOCC1)c1cccc(S(=O)(=O)N2CCCC2)c1	-5.3% (inactive)	440
O=C(Nc1cc(C(F)(F)F)ccc1Cl)C1CCN(c2nnc(-n3cccc3)s2)CC1	-2.9% (inactive)	329
CC(C)c1ccc(C(O)c2cnc(C(C)C)n2C)cc1 (stereo not given)	6.9% (inactive)	723
CCOc1cccc(-c2nnc3n2N=C(c2cc(OC)ccc2OC)CS3)c1	15.8% (inactive)	404
CCOC(=O)N1CCC(N2C(=O)c3ccccc3C2Nc2cccnc2)CC1 (stereo not given)	-4.5% (inactive)	592
CCn1ncc(C2=NOC(C(=O)Nc3ccc4c(c3)OCO4)C2)c1C (stereo not given)	-0.3% (inactive)	640
O=C(NCc1nc2ccccc2[nH]1)c1ccco1	0.8% (inactive)	440
C=CCSc1nnc(Cc2c(C)[nH]c3ccccc23)o1	3.5% (inactive)	800
COCCn1c(CN2CCN(c3ccccc3F)CC2)nc2c1c(=O)n(C)c(=O)n2C	-5.2% (inactive)	609
O=C(Nc1cccc(NC(=O)c2ccco2)c1)c1ccc2c(c1)OCO2	-6.1% (inactive)	696
CCOC(=O)N1CCN(Cc2nc3c(c(=O)[nH]c(=O)n3C)n2Cc2cc(C)ccc2C)CC1	-2.2% (inactive)	693

Assay: inhibitors of mutant huntingtin aggregation, primary screen, imaging, exon1htt(103Q)mCFP cells, high-content imaging (AID 483;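 active = visual image review flags a hit and inhibition of aggregation exceeds 20%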;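 also: compound exposure lasted 3 days before fixation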;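 as to nuclei count: percent of the per-plate median nuclei count of sample wells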)
Details: exon1htt(103Q)mCFP cell line, aggregate imaging, at 2 µM; inhibition of aggregation: stronger effect = higher value; nuclei count: measured here: cell count, toxicity

SMILES	inhibition of aggregation	nuclei count [%]
Cc1cc(C)n(-c2ccc(N3CCOCC3)nn2)n1	-8.5% (inactive)	100
O=C(Nc1ccc(S(=O)(=O)N2CCc3ccccc32)cc1)c1ccc2c(c1)OCO2	14.7% (inactive)	95.5
Cc1ccc2occ(CN3CCN(c4ccccc4)CC3)c(=O)c2c1	14.3% (inactive)	81.9
Cc1ccc(S(=O)(=O)N2CCN(C(=O)CSC3CCCC3)CC2)c(C)c1	-0.7% (inactive)	93.6
Nc1nonc1-n1nnc(C(=O)c2ccccc2)c1-c1ccccc1	1.5% (inactive)	110
COc1cc(C2c3c(n[nH]c3C)C(=O)N2c2ccc(C)cc2)ccc1O (stereo not given)	-6% (inactive)	86.3
CC(C)(C)n1nnnc1CN(Cc1ccco1)Cc1cc2cc3c(cc2[nH]c1=O)OCO3	-11.2% (inactive)	108
COc1ccccc1N1CCN(S(=O)(=O)CC23CCC(CC2=O)C3(C)C)CC1 (stereo not given)	20.7% (inactive)	103
CC1(C)CC(=O)C=C(NCCN2CCN(C(=O)Nc3ccccc3)CC2)C1	0% (inactive)	99.6
Cc1ccccc1OCc1nnc(SCC(=O)NCc2ccccc2)n1C	-6.5% (inactive)	106
CCN(CC(=O)O)S(=O)(=O)c1cc(Cl)ccc1Cl	10.8% (inactive)	97.3
COC(=O)C1CCN(C(=O)CN2C(=O)NC(CCc3ccccc3)C2=O)CC1 (stereo not given)	-7.5% (inactive)	95.7
CCOC(=O)Cn1c(CN2CCOCC2)nc2c1c(=O)[nH]c(=O)n2C	-19.1% (inactive)	102
CCc1cccc(NC(=O)CN(C)S(=O)(=O)c2cccc3nsnc23)c1	7.8% (inactive)	94
O=C(Cn1ncc2c(=O)oc3ccccc3c21)Nc1nc2ccccc2s1	1.3% (inactive)	96.3
Cn1c(SCc2ccccc2)nnc1C1CCCNC1 (stereo not given)	0.6% (inactive)	100
Cc1c(NC(=O)c2ccc(COc3ccc4ccccc4c3)o2)c(=O)n(-c2ccccc2)n1C	1.1% (inactive)	101
CCOc1ccccc1-n1c(SCC(=O)NCc2ccco2)nnc1-c1ccncc1	6% (inactive)	93
COc1ccc(/C=N/n2cnnc2SCc2ccc(OC)cc2)cc1	1.4% (inactive)	96.9
CCN(CCCNC(=O)C1CCCN(S(=O)(=O)c2cnc[nH]2)C1)c1ccccc1 (stereo not given)	-4.7% (inactive)	100

SMILES	inhibition of aggregation	nuclei count [%]
COc1cc(Cn2c(-c3nonc3N)nc3ccccc32)ccc1C	-18.3% (inactive)	65
C(/CCc1ccccc1)=N\n1cnnc1	-7% (inactive)	109
Clc1ccc(OCCCn2cncn2)cc1Cl	21.2% (inactive)	99.2
Cn1c(=O)c2c(nc(CN3CCc4ccccc4C3)n2Cc2cccc(Cl)c2)n(C)c1=O	0.6% (inactive)	102
c1ccc(N=P(c2nc3ccccc3o2)(N2CCOCC2)N2CCOCC2)cc1	23.4% (inactive)	87.6
CN1C(=O)C(O)(CC(=O)c2ccc(F)cc2)c2cc(Br)ccc21 (stereo not given)	22.6% (inactive)	69.5
O=C(c1ccc(Br)cc1)N1CCN(S(=O)(=O)c2ccccc2)CC1	3.3% (inactive)	66.6
O=C(CN1CCN(C2CCCCC2)CC1)Nc1ccccc1-c1ccccc1	16.3% (inactive)	110
CC1CCCC(N2CCN(C(=O)c3ccc(F)cc3)CC2)C1 (stereo not given)	-15.5% (inactive)	106
O=C(Nc1ccccc1C(=O)N1CCOCC1)c1cccc(S(=O)(=O)N2CCCC2)c1	0.3% (inactive)	92.3
O=C(Nc1cc(C(F)(F)F)ccc1Cl)C1CCN(c2nnc(-n3cccc3)s2)CC1	6.1% (inactive)	84.2
CC(C)c1ccc(C(O)c2cnc(C(C)C)n2C)cc1 (stereo not given)	-27.2% (inactive)	50.5
CCOc1cccc(-c2nnc3n2N=C(c2cc(OC)ccc2OC)CS3)c1	-30.5% (inactive)	10.2
CCOC(=O)N1CCC(N2C(=O)c3ccccc3C2Nc2cccnc2)CC1 (stereo not given)	-28.1% (inactive)	100
CCn1ncc(C2=NOC(C(=O)Nc3ccc4c(c3)OCO4)C2)c1C (stereo not given)	0.2% (inactive)	99.9
O=C(NCc1nc2ccccc2[nH]1)c1ccco1	1.3% (inactive)	113
C=CCSc1nnc(Cc2c(C)[nH]c3ccccc23)o1	20.5% (inactive)	92.7
COCCn1c(CN2CCN(c3ccccc3F)CC2)nc2c1c(=O)n(C)c(=O)n2C	0.1% (inactive)	92.3
O=C(Nc1cccc(NC(=O)c2ccco2)c1)c1ccc2c(c1)OCO2	-10.2% (inactive)	108
CCOC(=O)N1CCN(Cc2nc3c(c(=O)[nH]c(=O)n3C)n2Cc2cc(C)ccc2C)CC1	-78% (inactive)	115
